Shiga toxin inh – inhibitors of Shiga toxin in Vero cells. Vero cells, Shiga toxin protein synthesis inhibition reporter. inhibition, % at 38.7 µM. 290,000 tested, 9.2% active; in the data active means inhibition mostly above about 28%, no sharp cut-off; inactive means mostly below about 43%
NS1 inh – influenza NS1 inhibition; AID 2326; 270,000 tested, 0.4% active; Potency, µM (doses to about 46.1 µM); further: actives are rising curves; nearly all actives have a fitted effect of over 50% in size
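Compounds were scored for reversing the slow growth caused by influenza A NS1 in S. cerevisiae, measured by optical density at 600 nm. Assay medium contained 2% galactose at pH 6.0; NS1-free yeast of the same strain were the positive control.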
SARS PLP yeast – SARS-CoV PLP inhibition in yeast | S. cerevisiae expressing SARS-CoV PLpro, growth rescue | Potency, µM (doses to about 32.9 µM), hits mostly activators | 330,000 tested, 0.19% active | AID 485353; further: nearly all actives have a fitted effect of over 55% in size
CHX counter – affects cycloheximide protein synthesis inhibition readout, counter-screen | max response, % | 300,000 tested, 12% active | cell reporter, cycloheximide protein synthesis inhibition counterscreen; in the data active means max response mostly above about 13%, no sharp cut-off; inactive means mostly below about 14%; further: read at 38.3 µM for the half of the compounds with a filed dose
Numbers stand for hits; n = inactive; u = inconclusive; x = no result shown; + = active, no number; [ ] = remark or other dose. Hits are enriched below; roughly 12% of the tested compounds scored in any of these assays. Unless noted, the call rests on the fitted dose curve.

SMILES | Shiga toxin inh | NS1 inh | SARS PLP yeast | CHX counter
N/C(=N\OC(=O)Cc1ccc(-c2ccccc2)cc1)c1ccncc1 | n | x | n | n
Nc1ccc2c(c1)oc1ccccc12 | 50 | n | n | 27
NC1=NC(=O)C2(COC(c3ccncc3)OC2)S1 (configuration not stated) | n | x | n | n
O=C(CCc1ccccc1)NNC(=O)c1ccccc1Cl | x | n | n | n
Cc1ccc(Cl)cc1N1CCN(C(=O)c2noc(C(C)C)c2[N+](=O)[O-])CC1 | n | n | n | n
Cc1nccc2oc(=O)c(NC(=O)c3ccc(Cl)cc3)cc12 | n | x | n | n
CS(=O)(=O)N(CC(=O)NN=C1CCCCCC1)c1ccc(Oc2ccccc2)cc1 | n | x | n | n
CC(C)N1C/C(=C/c2cccnc2)C(=O)/C(=C/c2cccnc2)C1 | n | n | n | 20.6
Cc1ccc(NC(=O)Nc2ccc3c(c2)CCC3)cc1C | n | n | n | n
O=C(Nc1ccc(-c2cn3ccccc3n2)cc1)c1cccs1 | 54 | x | n | 33
N#CC(C#N)=C1NC2(CCCCC2)Cc2ccccc21 | n | n | n | n
Oc1ccccc1N1CCN(c2ccc3ccccc3n2)CC1 | 101.6 | n | n | 41.6
COc1cc2c(cc1OC)CN(c1ccc3ccccc3n1)CC2 | 87.6 | n | n | 41.5
O=S(=O)(Nc1ccccn1)c1cccc(S(=O)(=O)c2ccc(Br)cc2)c1 | n | n | n | n
O=C(NCCc1cccc(Cl)c1)c1ccc(OC2CCN(Cc3ccccn3)CC2)cc1 | 53 | n | n | 51
O=C(N/N=C/c1cn(-c2cccs2)nc1-c1ccccc1)c1ccc(O)cc1 | + | n | n | 44.8
O=C1CCCN1CCCNc1ncnc2c1[nH]c1ccc(Cl)cc12 | n | n | n | 13
Cc1ccc(N2C(=O)C3C(C2=O)N2C(c4cccs4)C4C(=O)N(c5ccc(C)cc5)C(=O)C4N2C3c2cccs2)cc1 (configuration not stated) | n | 2.51µM | n | n
CC(C)N(Cc1cnn(C)c1)Cc1nc(COc2ccccc2)no1 | n | n | n | n
O=C(Cc1ccc2cccnc2c1)c1ccc(O)cc1O | 33.9 | n | n | 29.1
O=C(CCS(=O)(=O)c1ccc(Br)cc1)Nc1ccccn1 | n | n | n | n
Cc1ccc2n(n1)c(=O)c(Cc1ccccc1)c([O-])[n+]2-c1ccccc1 | n | n | n | n
COc1ccc(C(=O)Nc2cnc3sc(C)nn3c2=O)cc1 | 46 | x | n | 24
Cc1cccc(N(C(=O)Nc2ccc(Cl)cc2)C2=NCC(C)S2)n1 (configuration not stated) | n | n | n | 20
O=C(O)Cc1[nH]cnc1C(=O)O | x | n | x | x
SMILES | Shiga toxin inh | NS1 inh | SARS PLP yeast | CHX counter
CCCC1CCC(=NNC(=O)OC(C)(C)C)CC1 (configuration not stated) | n | n | n | 31
CC(=O)c1sc(-c2ccccc2)nc1C | n | n | n | 35
O=C(CS(=O)CC(=O)Nc1cccnc1)Nc1ccc(F)cc1 (configuration not stated) | n | n | n | n
C/C(=N\NC(=O)c1cccs1)c1ccc(C(=O)O)s1 | 83 | n | n | 64
COc1ccc(/C=N/Nc2cc(OC)ncn2)cc1 | 97 | n | n | 25
CCOC(=O)Cc1csc(-n2sc3ccccc3c2=O)n1 | n | n | n | 38
CCN1CCN(C(=O)c2cc3cc(Cl)ccc3[nH]2)CC1 | n | n | n | n
Cn1c(=O)c2c(nc(CN3CCOCC3)n2CCCO)n(C)c1=O | n | n | n | n
N/C(=N\c1nc2ccccc2o1)NC(=O)c1ccc(F)cc1 | 72 | n | n | 32
Cc1ccc(/C=C2\Oc3cc(OC(=O)N4CCOCC4)ccc3C2=O)cc1 | n | n | n | n
COc1cccc(NC(=O)c2ccc3snnc3c2)c1 | 81 | n | n | 37
CC(C)N(C(C)C)S(=O)(=O)c1ccc(Cl)nc1 | n | x | n | n
C#CCO[C@@H]1C[C@H](n2cnc3c(NC(=O)c4ccccc4)ncnc32)O[C@@H]1CO | n | n | n | 21.2
CC(=O)c1ccc(NC(=O)Nc2ccc(Cl)cc2)cc1 | 104.6 | n | n | 34.2
O=C1/C(=C/c2ccccc2F)SC(=S)N1CCC(=O)N1CCCCC1CCO (configuration not stated) | n | n | n | 30.5
C=CCSc1nc(N)c2c(C)c(C)sc2n1 | n | n | n | 10.7
Fc1ccccc1-n1cn[nH]c1=S | 68.7 | x | n | 28.3
O=C1CCOc2cc(OCc3ccccc3)ccc21 | 49.6 | n | n | 33.1
CC(=O)Nc1ccc(N(C(=O)c2ccco2)C(C(=O)NC2CCCC2)c2cccs2)cc1 (configuration not stated) | n | x | n | n
Cc1ccc2c(COC(=O)c3ccccc3OC(F)F)cc(=O)oc2c1 | n | n | n | 26.2
CC12CCC=CC1C(c1ccoc1)N(Cc1ccccc1)C2=O (configuration not stated) | n | x | x | n
Cc1cc(C(=O)NN)n[nH]1 | 60.9 | n | n | 20.1
CC1=NN(c2ccccc2)C(=O)/C1=C\N(O)c1ccccc1 | n | n | n | 13.4
CS(=O)(=O)N(CC(=O)N1CCC(C(N)=O)CC1)c1cc(C(F)(F)F)ccc1Cl | n | n | n | n
CCCC(=O)Nc1nnc(SCC(=O)NCc2ccco2)s1 | n | n | n | n
SMILES | Shiga toxin inh | NS1 inh | SARS PLP yeast | CHX counter
COc1cc(/C=C/C(=O)c2ccc(O)cc2)ccc1OCC#N | 84.8 | n | n | 70.6
CCOC(=O)Nc1ccc2c(COC(=O)c3ccccc3O)cc(=O)oc2c1 | 75.6 | n | n | 27.1
CCOC(=O)C(C)(C)[C@H](O)C(C)C | x | n | x | x
CCOC(=O)C1(Cc2ccc(Cl)cc2)CCN(C(=O)CCc2cnccn2)CC1 | n | n | n | n
COc1ccc(C(=O)Nc2nnc(SCC(=O)NCc3ccco3)s2)c(OC)c1 | 33 | n | n | 35
CC1CCCN(c2ccc(C(=O)NCc3cccs3)cn2)C1 (configuration not stated) | + | n | n | 45

Screening results (PubChem BioAssay)
